Records with an inconclusive call do not appear. Active and inactive are the calls of the source. Unless noted, calls follow the shape of the dose curve; as a rule, active = well fitted curve in either direction with a large enough effect (not every such curve was filed as active); inconclusive = small, poorly fitted or top-dose-only effect, or another doubt; inactive = flat fitted curve, though single readings scatter.
How the values were obtained:
[1] = AP1 Signaling Pathway (AID 357);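 also: ME-180 reporter cells stimulated with EGF at its EC50 level; % is scaled to controls: 0 for no effect and ±100 for the full control effect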
Summary of the method: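 Cells are seeded overnight, exposed to compound titrations and an EC50 level of EGF for 5 hours at 37 °C, then loaded with CCF4 dye for 2.5 hours. Beta-lactamase activity under the AP-1 element is read as a blue/green ratio.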

[2] = Cell Viability - BJ (AID 421; calls by dose curve;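 also: potency is read from the fitted curve at half-maximal effect; cells exposed to compound for 40 hours at 37 °C before readout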); conditions: BJ fibroblast viability, qHTS
Summary of the method: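 Luminescent ATP signal (CellTiter-Glo, 20 min at room temperature) served as the read-out of viable BJ cells after 40 hours of compound treatment. Responses were scaled between DMSO and 100 uM tamoxifen, and AC50 values were obtained by Hill modeling.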

[3] = Cell Viability - Hek293 (AID 427;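 active = compounds whose dose-response curve shows a full or clear partial loss of cell viability, called from curve shape rather than a numeric limit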;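 also: potency is read from the fitted curve at half-maximal effect; cells exposed to compound for 40 hours at 37 °C before reading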); conditions: qHTS
Summary of the method: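 Luminescent ATP read-out (CellTiter-Glo, 20 min RT) after 40 hr compound exposure at 37 °C in complete medium. Signal normalized to DMSO (basal) and 100 uM tamoxifen (100% inhibition); concentration-response fitted with the standard Hill equation to give AC50.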

[4] = Cell Viability - HepG2 (AID 433; calls by dose curve;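 also: potency is read from the fitted curve at half-maximal effect; potency for ATP loss meaning cytotoxicity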); conditions: qHTS
Summary of the method: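 Cytotoxicity is scored as loss of intracellular ATP in HepG2 cells exposed to compounds for 40 h. Concentration-response curves, normalized to DMSO and 100 uM tamoxifen, give AC50 values.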

[5] = Cell Viability - MRC5 (AID 434; calls by dose curve;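 also: potency is read from the fitted curve at half-maximal effect; cells exposed to compound for 40 hours at 37 °C; potency reflects cytotoxicity seen as loss of intracellular ATP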); conditions: MRC5 lung fibroblast viability, qHTS
Summary of the method: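 AC50 values come from Hill-equation fits of intracellular ATP loss, measured by CellTiter-Glo luminescence. Normal lung fibroblasts (MRC5) had 40 hr compound treatment at 37 C, normalized between DMSO and 100 uM tamoxifen.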

[6] = Cell Viability - SK-N-SH (AID 435; calls by dose curve; also: potency is read from the fitted curve at half-maximal effect); conditions: SK-N-SH neuroblastoma cell viability qHTS
Summary of the method: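 Cells seeded at 1500 per well and incubated 5 hr at 37 °C. Compound added, then 40 hr at 37 °C. CellTiter-Glo added, 20 min at room temperature, luminescence read.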

[7] = NFAT Signaling Pathway (AID 444); conditions: Jurkat NFAT-bla M1, carbachol, beta-lactamase ratio, 5 h; at 17.2 µM (top of the series);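 also: carbachol stimulus at about its EC50 of 1 µM final; % is scaled to controls: 0 for no effect and ±100 for the full control effect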
Summary of the method: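 Read-out: CCF4 FRET ratio (460 nm/530 nm) after 1 h RT dye loading, used for %activity and AC50 from titration series. Cells: Jurkat NFAT-β-lactamase/M1 line, treated with compound plus 1 uM carbachol for 5 h, 37 °C.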

[8] = Stat Signaling Pathway (AID 446);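 also: ME-180 cervical cancer cells given 40 pM IL-6 alongside compound; SIE-controlled beta-lactamase reporter measured as 460/530 nm FRET emission ratio; % is scaled to controls: 0 for no effect and ±100 for the full control effect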
Summary of the method: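 Compound effects on IL-6-induced STAT reporter activity were measured in ME-180 cells. After overnight culture, cells were co-treated with 40 pM IL-6 for 5 hrs before beta-lactamase substrate loading at room temperature.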

[9] = target: Glucocorticoid receptor (Homo sapiens) (UniProt P04150); test: GR-GFP Redistribution (AID 450;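 active = compounds whose dose series gives a full or clear partial fitted curve of increased nuclear translocation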; also: potency is read from the fitted curve at half-maximal effect); conditions: U2OS GR-GFP nuclear translocation, laser cytometry, 2 h
Sequence of Glucocorticoid receptor (Homo sapiens) (P04150 whole entry, looked up, the tested form may be a part): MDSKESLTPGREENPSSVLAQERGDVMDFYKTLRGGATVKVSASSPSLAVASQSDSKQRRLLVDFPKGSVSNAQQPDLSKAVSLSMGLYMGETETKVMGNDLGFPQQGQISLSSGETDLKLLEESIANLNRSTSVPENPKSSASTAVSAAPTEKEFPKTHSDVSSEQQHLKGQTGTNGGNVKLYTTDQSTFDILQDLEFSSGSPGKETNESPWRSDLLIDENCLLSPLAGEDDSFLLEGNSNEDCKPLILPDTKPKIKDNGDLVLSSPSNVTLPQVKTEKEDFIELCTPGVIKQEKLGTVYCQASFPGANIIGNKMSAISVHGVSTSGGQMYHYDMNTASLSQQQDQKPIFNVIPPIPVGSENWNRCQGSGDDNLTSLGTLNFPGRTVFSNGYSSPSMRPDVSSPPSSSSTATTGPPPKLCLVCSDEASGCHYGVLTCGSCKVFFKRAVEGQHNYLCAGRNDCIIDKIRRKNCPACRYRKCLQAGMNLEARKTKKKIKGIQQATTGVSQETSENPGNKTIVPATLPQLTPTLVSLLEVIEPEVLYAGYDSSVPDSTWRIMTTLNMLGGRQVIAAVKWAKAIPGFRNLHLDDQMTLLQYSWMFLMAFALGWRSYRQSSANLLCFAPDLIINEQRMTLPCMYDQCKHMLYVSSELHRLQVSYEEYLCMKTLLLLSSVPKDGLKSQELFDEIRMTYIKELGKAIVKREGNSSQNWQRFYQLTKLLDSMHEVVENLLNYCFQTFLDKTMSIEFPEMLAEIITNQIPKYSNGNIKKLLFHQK

[10] = target: Glucocorticoid receptor (Homo sapiens) (UniProt P04150); test: GR-EFC Redistribution (AID 451; calls by dose curve; also: potency is read from the fitted curve at half-maximal effect); conditions: CHO-K1 GR-EFC translocation, beta-gal luminescence, 2 h
Summary of the method: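 Translocation of GR-ED fusion to nuclear EA restores b-gal, read by luminescence after 1 h room-temperature detection. Engineered CHO-K1 biosensor cells, 1,000/well, exposed 2 h at 37 C to titrations up to 46 uM final.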

[11] = target: Mitogen-activated protein kinase 10 (Mus musculus) (UniProt Q61831); test: JNK3 AlphaScreen Assay (AID 530);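 also: kinase came from lysate of stimulated human HepG2 cells; signal reports phosphorylation of biotinylated GST-cJun 1-79 at Ser73 with 10 µM ATP; % is scaled to controls: 0 for no effect and ±100 for the full control effect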
Summary of the method: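 qHTS titrations with 15 min compound pre-incubation before adding ATP (10 uM final). Read-out: AlphaScreen of Ser73-phosphorylated biotin-GST-cJun using HepG2 lysate JNK3 activated by IL-1β and TNFα.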

[12] = Cell Viability - N2a (AID 540; active = well fitted curve in the direction sought with a large enough effect; an effect the other way counts as inactive or inconclusive;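 also: plate controls were DMSO alone for no effect and tamoxifen control for full effect; nearly all actives have a fitted effect of over 45% in size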); conditions: N2a mouse neuroblastoma cell viability; activity change, negative = cytotoxicity: at 92.2 µM (top of the series)
Summary of the method: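 CellTiter-Glo ATP luminescence, read 20 min after reagent at room temperature, reported viability following 40 h compound treatment at 37 °C. N2a mouse neuroblastoma cells seeded 1500/well; Hill equation gave AC50.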

[13] = Cell Viability - NIH 3T3 (AID 541; active = well fitted curve in the direction sought with a large enough effect; an effect the other way counts as inactive or inconclusive;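 also: plate controls were DMSO alone for no effect and tamoxifen positive control for full effect; nearly all actives have a fitted effect of over 25% in size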)
Summary of the method: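 Intracellular ATP (CellTiter-Glo luminescence, 20 min at room temperature) measured after 40 hr compound exposure at 37 °C of 1000 NIH 3T3 mouse fibroblasts/well in complete medium; AC50 derived by Hill-equation modelling of qHTS concentration-response curves.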

[14] = Cell Viability - HUV-EC-C (AID 542; active = well fitted curve in the direction sought with a large enough effect; an effect the other way counts as inactive or inconclusive; also: % is scaled to controls: 0 for no effect and ±100 for the full control effect; nearly all actives have a fitted effect of over 35% in size)
Summary of the method: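 CellTiter-Glo luminescence measured ATP loss in HUV-EC-C cells (1000/well) after 40 hr compound exposure at 37 °C, in complete culture medium. Concentration-response data were Hill-fitted to give AC50.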

[15] = Cell Viability - H-4-II-E (AID 543; active = well fitted curve in the direction sought with a large enough effect; an effect the other way counts as inactive or inconclusive; also: % is scaled to controls: 0 for no effect and ±100 for the full control effect; nearly all actives have a fitted effect of over 35% in size)
Summary of the method: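 CellTiter-Glo luminescence (intracellular ATP) measured after 40 h compound exposure at 37 °C in H-4-II-E rat hepatoma cells seeded at 1500/well. Values are AC50s fitted with the standard Hill equation.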

[16] = Cell Viability - SH-SY5Y (AID 544; active = well fitted curve in the direction sought with a large enough effect; an effect the other way counts as inactive or inconclusive;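 also: 0% = DMSO alone and -100% = 100 µM tamoxifen; nearly all actives have a fitted effect of over 55% in size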)
Summary of the method: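 Cytotoxicity measured via ATP-dependent luciferase luminescence (CellTiter-Glo) following 40 h, 37 °C exposure of 1500 SH-SY5Y cells per well. Concentration-response data were fitted with the standard Hill equation to give AC50.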

[17] = Cell Viability - Renal Proximal Tubule (AID 545; active = well fitted curve in the direction sought with a large enough effect; an effect the other way counts as inactive or inconclusive;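 also: 0% = DMSO only and -100% = 100 µM tamoxifen; nearly all actives have a fitted effect of over 40% in size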)
Summary of the method: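 Cytotoxicity is scored as a concentration-dependent drop in cellular ATP in primary rat renal proximal tubule cells exposed for 40 hr. AC50 derives from Hill modelling.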

[18] = Cell Viability - Mesenchymal (AID 546; active = well fitted curve in the direction sought with a large enough effect; an effect the other way counts as inactive or inconclusive;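 also: cells exposed to compound for 40 hours before reading; 0% = DMSO only and -100% = 100 µM tamoxifen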)
Summary of the method: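 CellTiter-Glo luminescence (intracellular ATP, 20 min room temperature) after 40 hr compound exposure at 37 °C of 1000 glomerulus-derived human kidney mesenchymal cells/well; AC50 values obtained by fitting qHTS concentration-response data to the Hill equation.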

[19] = target: Cytochrome P450 1A2 (Homo sapiens) (UniProt P05177); test: p450-cyp1a2 (AID 410; calls by dose curve; also: potency is read from the fitted curve at half-maximal effect;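 as to activity change, negative = inhibition: -100% = full effect of reference inhibitor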)
Sequence of Cytochrome P450 1A2 (Homo sapiens) (P05177 whole entry, looked up): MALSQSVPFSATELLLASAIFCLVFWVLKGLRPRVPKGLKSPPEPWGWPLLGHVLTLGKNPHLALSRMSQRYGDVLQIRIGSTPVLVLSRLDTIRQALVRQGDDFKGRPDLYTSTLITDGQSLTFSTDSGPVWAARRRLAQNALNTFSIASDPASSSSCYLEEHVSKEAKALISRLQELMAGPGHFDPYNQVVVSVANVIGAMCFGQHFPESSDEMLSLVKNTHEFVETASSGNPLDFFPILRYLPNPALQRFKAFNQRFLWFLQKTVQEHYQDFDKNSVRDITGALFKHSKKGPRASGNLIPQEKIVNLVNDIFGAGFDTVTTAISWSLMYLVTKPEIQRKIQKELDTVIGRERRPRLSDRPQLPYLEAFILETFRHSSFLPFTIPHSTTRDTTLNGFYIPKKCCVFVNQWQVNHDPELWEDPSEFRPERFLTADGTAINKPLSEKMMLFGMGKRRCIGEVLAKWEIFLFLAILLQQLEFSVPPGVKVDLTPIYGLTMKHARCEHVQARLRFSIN
Summary of the method: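 Luminescent demethylation readout: Luciferin-ME (100uM, equal to Km) turned over by 20nM CYP1A2 for 60 min at room temperature after NADPH regeneration addition, following 10 min compound preincubation. Normalization used 57 uM furafylline as full inhibition.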

[20] = target: 3',5'-cyclic-AMP phosphodiesterase 4B (Homo sapiens) (UniProt Q07343); test: qHTS Assay for Inhibitors of PDE-IV (AID 607; active = well fitted activation curve with a large enough effect in the main read-out, with a control signal flat, not every such curve was filed as active; also: % of control where 0% means no effect)
Sequence of 3',5'-cyclic-AMP phosphodiesterase 4B (Homo sapiens) (Q07343 whole entry, looked up): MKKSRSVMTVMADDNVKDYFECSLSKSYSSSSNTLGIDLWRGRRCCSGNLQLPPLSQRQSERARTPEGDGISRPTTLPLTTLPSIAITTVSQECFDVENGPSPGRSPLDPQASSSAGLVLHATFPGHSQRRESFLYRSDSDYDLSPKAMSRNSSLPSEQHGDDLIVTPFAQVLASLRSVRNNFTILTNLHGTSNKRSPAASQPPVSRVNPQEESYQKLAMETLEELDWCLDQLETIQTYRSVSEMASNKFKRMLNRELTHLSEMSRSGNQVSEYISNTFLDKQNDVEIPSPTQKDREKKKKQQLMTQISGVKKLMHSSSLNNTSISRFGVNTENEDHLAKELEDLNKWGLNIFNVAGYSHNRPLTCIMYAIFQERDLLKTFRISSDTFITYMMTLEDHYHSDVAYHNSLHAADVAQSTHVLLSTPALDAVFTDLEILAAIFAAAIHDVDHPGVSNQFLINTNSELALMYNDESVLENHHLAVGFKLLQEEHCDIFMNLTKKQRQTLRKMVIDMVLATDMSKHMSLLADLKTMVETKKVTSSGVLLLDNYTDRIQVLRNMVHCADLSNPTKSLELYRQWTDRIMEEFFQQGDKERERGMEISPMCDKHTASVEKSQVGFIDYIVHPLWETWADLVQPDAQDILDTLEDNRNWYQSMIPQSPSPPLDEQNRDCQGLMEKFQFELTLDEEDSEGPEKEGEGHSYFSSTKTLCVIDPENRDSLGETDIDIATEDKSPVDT
Summary of the method: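 ACTOne HEK293 cells carry a modified cAMP-gated CNG channel and express endogenous PDE4; plated 1000 cells/well, compounds up to 22.9 uM final. Membrane-potential dye fluorescence (ex 535/em 590) was read; parental cells received 10 uM forskolin + 100 uM RO 20-1724.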

COc1c2occc2cc2ccc(=O)oc12
inactive: outcome [1] | Potency [2] > 92 µM | Potency [3] > 92 µM | Potency [4] > 92 µM | Potency [5] > 92 µM | Potency [6] > 92 µM | activity change, negative = inhibition [7] 0.388% | outcome [8] | Potency [9] > 20.6 µM | Potency [10] > 20.6 µM | Potency [11] | Potency [12] | Potency [13] | Potency [14] | Potency [15] | Potency [16] | Potency [17] | Potency [18]

CCCCc1ccc2nc(NC(=O)OC)[nH]c2c1
inactive: outcome [1] | outcome [8] | Potency [11] | outcome [20]
active: Potency [19] 0.501 µM

Oc1ccc(-c2nc(-c3ccc(F)cc3)c(-c3ccncc3)[nH]2)cc1
inactive: outcome [1] | outcome [8] | Potency [9] > 46 µM | Potency [10] > 46 µM | outcome [20]
active: Potency [19] 15.8 µM

CC(=O)Nc1ccc(O)cc1
inactive: outcome [1] | Potency [19] | Potency [2] > 92 µM | Potency [3] > 92 µM | Potency [4] > 92 µM | Potency [5] > 92 µM | Potency [6] > 92 µM | outcome [8] | Potency [11] | Potency [12] | Potency [13] | Potency [14] | Potency [15] | Potency [16] | Potency [17] | Potency [18]

Cc1cc2cc3c(C)cc(=O)oc3c(C)c2o1
inactive: outcome [1] | Potency [11] | outcome [20]
active: Potency [19] 1 µM

NS(=O)(=O)c1cc(C(=O)O)c(NCc2ccco2)cc1Cl
inactive: outcome [1] | Potency [2] > 92 µM | Potency [3] > 92 µM | Potency [4] > 92 µM | Potency [5] > 92 µM | Potency [6] > 92 µM | activity change, negative = inhibition [7] -8.48% | outcome [8] | Potency [11] | Potency [12] | Potency [13] | Potency [14] | Potency [16] | Potency [17] | Potency [18] | outcome [20]

— PubChem BioAssay (NCATS)
